Results taken from PubChem BioAssay (NCATS).
Records with an inconclusive call do not appear. Active and inactive are the calls of the source. The call rests on the fitted dose curve; in most records, active means well fitted curve in the direction sought with a large enough effect; inconclusive means small, poorly fitted or top-dose-only effect, or another doubt; inactive means no such curve, though single readings can be large; an effect the other way counts as inactive or inconclusive.

Assays:
[1] = Quantitative High-Throughput drug screen in 47 multiple myeloma cell lines against the NCATS MIPE library collection: KMS21BM_JCRB cell viability assay (AID 1918974); conditions: ATP luminescence, 48 h; viability: at 45.8 µM unless noted
Procedure, shortened: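 Primary qHTS used for cherry-picking: cells at 500/well, library compounds for 48 h (37C, 5% CO2), luminescent ATP assay.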

[2] = Quantitative High-Throughput drug screen in 47 multiple myeloma cell lines against the NCATS MIPE library collection: KMS26_JCRB cell viability assay (AID 1918975); further: nearly all actives have a fitted effect of over 45% in size
Procedure, shortened: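 CellTiter-Glo luminescence (ATP) after 48 h compound exposure, 37C/5% CO2; 500 cells/well; MIPE 4.0 approved/investigational drugs pinned in; DMSO = 100%, media only = 0% viability.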

[3] = Quantitative High-Throughput drug screen in 47 multiple myeloma cell lines against the NCATS MIPE library collection: MMM1_PLB cell viability assay (AID 1918976); further: nearly all actives have a fitted effect of over 35% in size
Procedure, shortened: (§1)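 500 cells/well; MIPE 4.0 drugs pin-transferred; 48 h, 37C, 5% CO2. CellTiter-Glo, 5 min RT, luminescence. Controls: DMSO 100%, media 0%.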

[4] = Quantitative High-Throughput drug screen in 47 multiple myeloma cell lines against the NCATS MIPE library collection: MOLP8_DSMZ cell viability assay (AID 1918977); further: nearly all actives have a fitted effect of over 45% in size
Procedure, shortened: as §1

[5] = Quantitative High-Throughput drug screen in 47 multiple myeloma cell lines against the NCATS MIPE library collection: OCIMY1_PLB cell viability assay (AID 1918979); further: nearly all actives have a fitted effect of over 35% in size
Procedure, shortened: as §1

[6] = Quantitative High-Throughput drug screen in 47 multiple myeloma cell lines against the NCATS MIPE library collection: MM1S_ATCC cell viability assay (AID 1918980); further: nearly all actives have a fitted effect of over 45% in size
Procedure, shortened: as §1

[7] = Quantitative High-Throughput drug screen in 47 multiple myeloma cell lines against the NCATS MIPE library collection: MM1R_ATCC cell viability assay (AID 1918981); further: nearly all actives have a fitted effect of over 35% in size
Procedure, shortened: as §1

[8] = Quantitative High-Throughput drug screen in 47 multiple myeloma cell lines against the NCATS MIPE library collection: LP1_DSMZ cell viability assay (AID 1918982); further: nearly all actives have a fitted effect of over 35% in size
Procedure, shortened: as §1

[9] = Quantitative High-Throughput drug screen in 47 multiple myeloma cell lines against the NCATS MIPE library collection: KMS28PE_JCRB cell viability assay (AID 1918983); further: nearly all actives have a fitted effect of over 35% in size
Procedure, shortened: as §1

[10] = Quantitative High-Throughput drug screen in 47 multiple myeloma cell lines against the NCATS MIPE library collection: L363_DSMZ cell viability assay (AID 1918984); further: nearly all actives have a fitted effect of over 40% in size
Procedure, shortened: as §1

[11] = Quantitative High-Throughput drug screen in 47 multiple myeloma cell lines against the NCATS MIPE library collection: OCIMY7_PLB cell viability assay (AID 1918987); further: nearly all actives have a fitted effect of over 65% in size
Procedure, shortened: as §1

[12] = Quantitative High-Throughput drug screen in 47 multiple myeloma cell lines against the NCATS MIPE library collection: OCIMY5_PLB cell viability assay (AID 1918988); further: nearly all actives have a fitted effect of over 65% in size
Procedure, shortened: as §1

[13] = Quantitative High-Throughput drug screen in 47 multiple myeloma cell lines against the NCATS MIPE library collection: OPM1_PLB cell viability assay (AID 1918989); further: nearly all actives have a fitted effect of over 40% in size
Procedure, shortened: as §1

[14] = Quantitative High-Throughput drug screen in 47 multiple myeloma cell lines against the NCATS MIPE library collection: SKMM1_PLB cell viability assay (AID 1919863); conditions: SKMM1 myeloma viability, CellTiter-Glo ATP, 48 h; viability: active compounds read low; further: nearly all actives have a fitted effect of over 35% in size
Procedure, shortened: as §1

[15] = Quantitative High-Throughput drug screen in 47 multiple myeloma cell lines against the NCATS MIPE library collection: U266_ATCC cell viability assay (AID 1919864); further: nearly all actives have a fitted effect of over 35% in size
Procedure, shortened: as §1

[16] = Quantitative High-Throughput drug screen in 47 multiple myeloma cell lines against the NCATS MIPE library collection: XG6_PLB cell viability assay (AID 1919865); further: nearly all actives have a fitted effect of over 40% in size
Procedure, shortened: as §1

[17] = Quantitative High-Throughput drug screen in 47 multiple myeloma cell lines against the NCATS MIPE library collection: XG1_PLB cell viability assay (AID 1919866); further: nearly all actives have a fitted effect of over 35% in size
Procedure, shortened: as §1

[18] = Quantitative High-Throughput drug screen in 47 multiple myeloma cell lines against the NCATS MIPE library collection: VP6_DJ cell viability assay (AID 1919867); further: nearly all actives have a fitted effect of over 40% in size
Procedure, shortened: as §1

[19] = Quantitative High-Throughput drug screen in 47 multiple myeloma cell lines against the NCATS MIPE library collection: KMS34_JCRB cell viability assay (AID 1918985); further: nearly all actives have a fitted effect of over 40% in size
Procedure, shortened: as §1

[20] = Quantitative High-Throughput drug screen in 47 multiple myeloma cell lines against the NCATS MIPE library collection: NCIH929_DSMZ cell viability assay (AID 1918978); further: nearly all actives have a fitted effect of over 35% in size
Procedure, shortened: as §1
Potency means the concentration at half of the fitted maximal effect.

Compound: C=CC(=O)Nc1cc2c(Nc3ccc(F)c(Cl)c3)ncnc2cc1C#CC(C)(C)N1CCN(C)CC1
- Potency [1]: 332 nM (active)
- Potency [2]: 1660 nM (active)
- Potency [3]: 5260 nM (active)
- Potency [4]: 1050 nM (active)
- Potency [5]: 4690 nM (active)
- Potency [6]: 2090 nM (active)
- Potency [7]: 1320 nM (active)
- Potency [8]: 9350 nM (active)
- Potency [9]: 833 nM (active)
- Potency [10]: 1480 nM (active)
- Potency [11]: 469 nM (active)
- Potency [12]: 935 nM (active)
- Potency [13]: 833 nM (active)
- Potency [14]: 13200 nM (active)
- Potency [15]: 1050 nM (active)
- Potency [16]: 296 nM (active)
- Potency [17]: 526 nM (active)
- Potency [18]: 833 nM (active)

Compound: Cn1cc(-c2[nH]c3cc(NC(=O)[C@H](N)C4CCCCC4)cc4c3c2C=NNC4=O)cn1
- Potency [1]: 166 nM (active)
- Potency [2]: 8330 nM (active)
- Potency [3]: 1320 nM (active)
- Potency [4]: 526 nM (active)
- Potency [6]: 1180 nM (active)
- Potency [7]: 1050 nM (active)
- Potency [9]: 1480 nM (active)
- Potency [10]: 118 nM (active)
- Potency [19]: 4690 nM (active)
- Potency [11]: 6620 nM (active)
- Potency [12]: 1480 nM (active)
- Potency [13]: 1180 nM (active)
- Potency [15]: 18700 nM (active)
- Potency [16]: 209 nM (active)
- Potency [17]: 209 nM (active)
- Potency [18]: 1870 nM (active)

Compound: CC(C)(C)c1cnc(CSc2cnc(NC(=O)C3CCNCC3)s2)o1
- Potency [1]: 66.2 nM (active)
- Potency [2]: 148 nM (active)
- Potency [3]: 105 nM (active)
- Potency [4]: 83.3 nM (active)
- Potency [20]: 264 nM (active)
- Potency [5]: 1660 nM (active)
- Potency [6]: 66.2 nM (active)
- Potency [7]: 105 nM (active)
- Potency [8]: 105 nM (active)
- Potency [9]: 132 nM (active)
- Potency [10]: 166 nM (active)
- Potency [11]: 2350 nM (active)
- Potency [13]: 296 nM (active)
- Potency [14]: 264 nM (active)
- Potency [16]: 209 nM (active)
- Potency [17]: 296 nM (active)
- Potency [18]: 148 nM (active)

Compound: CC(C)c1nn(-c2c(Cl)cccc2Cl)c2nc(Cc3ccc(OCCO)cc3)[nH]c(=O)c12
- Potency [1]: inactive
- Potency [2]: 148 nM (active)
- Potency [3]: 148 nM (active)
- Potency [4]: 132 nM (active)
- Potency [20]: 105 nM (active)
- Potency [5]: 235 nM (active)
- Potency [6]: 41.8 nM (active)
- Potency [7]: 41.8 nM (active)
- Potency [8]: 132 nM (active)
- Potency [9]: 296 nM (active)
- Potency [11]: 74.3 nM (active)
- Potency [13]: 132 nM (active)
- Potency [14]: 332 nM (active)
- Potency [15]: 209 nM (active)
- Potency [16]: 83.3 nM (active)
- Potency [18]: 37.2 nM (active)

Compound: NC(=O)Nc1cc(-c2cccc(F)c2)sc1C(=O)N[C@H]1CCCNC1
- Potency [1]: 235 nM (active)
- Potency [2]: 11800 nM (active)
- Potency [3]: 4690 nM (active)
- Potency [4]: 118 nM (active)
- Potency [5]: 4690 nM (active)
- Potency [6]: 132 nM (active)
- Potency [7]: 148 nM (active)
- Potency [9]: 2640 nM (active)
- Potency [10]: 16.6 nM (active)
- Potency [19]: 93.5 nM (active)
- Potency [11]: 264 nM (active)
- Potency [13]: 296 nM (active)
- Potency [14]: 7430 nM (active)
- Potency [15]: 5900 nM (active)
- Potency [16]: 83.3 nM (active)
- Potency [17]: 187 nM (active)
- Potency [18]: 166 nM (active)

Compound: Nc1ncnc2c1c(-c1cnc3[nH]ccc3c1)nn2C1CCCC1
- Potency [1]: 1050 nM (active)
- Potency [2]: 10500 nM (active)
- Potency [3]: 187 nM (active)
- Potency [4]: 105 nM (active)
- Potency [20]: 235 nM (active)
- Potency [5]: 1870 nM (active)
- Potency [6]: 2960 nM (active)
- Potency [7]: 2090 nM (active)
- Potency [8]: 148 nM (active)
- Potency [9]: 1870 nM (active)
- Potency [10]: 93.5 nM (active)
- Potency [19]: 1870 nM (active)
- Potency [11]: 1180 nM (active)
- Potency [12]: 3320 nM (active)
- Potency [13]: 590 nM (active)
- Potency [14]: 4690 nM (active)
- Potency [15]: 14800 nM (active)
- Potency [16]: 526 nM (active)
- Potency [17]: 209 nM (active)
- Potency [18]: 372 nM (active)

Compound: CC(C)c1ccc(Cn2ccc3c4c(N)nc(NC5CC5)nc4ccc32)cc1
- Potency [1]: 1320 nM (active)
- Potency [2]: 10500 nM (active)
- Potency [3]: 16600 nM (active)
- Potency [4]: 13200 nM (active)
- Potency [5]: 14800 nM (active)
- Potency [6]: 10500 nM (active)
- Potency [7]: 9350 nM (active)
- Potency [8]: 4690 nM (active)
- Potency [9]: 9350 nM (active)
- Potency [10]: 469 nM (active)
- Potency [19]: 3320 nM (active)
- Potency [11]: 1660 nM (active)
- Potency [12]: 2350 nM (active)
- Potency [13]: 1870 nM (active)
- Potency [14]: 11800 nM (active)
- Potency [15]: 13200 nM (active)
- Potency [16]: 5260 nM (active)
- Potency [17]: 743 nM (active)
- Potency [18]: 3320 nM (active)

Compound: CN1CCN(c2ccc3nc(-c4c(N)c5c(F)cccc5[nH]c4=O)[nH]c3c2)CC1
- Potency [1]: 4690 nM (active)
- Potency [2]: 29600 nM (active)
- Potency [3]: 20900 nM (active)
- Potency [4]: 5900 nM (active)
- Potency [20]: 2350 nM (active)
- Potency [5]: 18700 nM (active)
- Potency [6]: 16600 nM (active)
- Potency [7]: 13200 nM (active)
- Potency [9]: 26400 nM (active)
- Potency [10]: 2960 nM (active)
- Potency [19]: 16600 nM (active)
- Potency [11]: 3320 nM (active)
- Potency [13]: 3720 nM (active)
- Potency [14]: 18700 nM (active)
- Potency [15]: 13200 nM (active)
- Potency [16]: 2090 nM (active)
- Potency [17]: 3320 nM (active)
- Potency [18]: 2350 nM (active)

Compound: CC(=O)Nc1nc(C)c(-c2ccc(Cl)c(S(=O)(=O)NCCO)c2)s1
- Potency [1]: 1660 nM (active)
- Potency [2]: 7430 nM (active)
- Potency [3]: 5900 nM (active)
- Potency [4]: 9350 nM (active)
- Potency [5]: 11800 nM (active)
- Potency [6]: 1480 nM (active)
- Potency [7]: 7430 nM (active)
- Potency [8]: 3320 nM (active)
- Potency [9]: 16600 nM (active)
- Potency [10]: 1180 nM (active)
- Potency [11]: 105 nM (active)
- Potency [12]: 9350 nM (active)
- Potency [13]: 2960 nM (active)
- Potency [15]: 6620 nM (active)
- Potency [16]: 2090 nM (active)
- Potency [18]: 2640 nM (active)
